Source: PubChem BioAssay (EPA / NIEHS)
Active and inactive are the calls of the source. How the source made its calls: active means hit-call score of the fitted dose curve at least 0.9, where 1 is the maximum; inactive means score below 0.9.

Tests used:
[1] = ATG_CRE_CIS: Attagene CIS-FACTORIAL HepG2 Assay for human cAMP Responsive Element (CRE) binding protein 3 (AID 2282926); details: HepG2 CRE cis-reporter, Attagene multiplexed mRNA; actives raise or lower the signal
How it was run: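 Endogenous transcription factor activity read via CRE-regulated reporter transcripts in transfected HepG2 cells. After 24 h exposure, RNA was reverse-transcribed, amplified, fluorescently labelled and sized by capillary electrophoresis; gain or loss fitted against DMSO.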

[2] = target: CCAAT/enhancer-binding protein beta (Homo sapiens) (UniProt P17676); assay: ATG_C_EBP_CIS: Attagene CIS-FACTORIAL HepG2 Assay for human CCAAT/Enhancer Binding Protein (C/EBP) beta (AID 2282927); details: HepG2 Attagene cis-factorial transcription factor reporter; actives raise or lower the signal
Sequence of CCAAT/enhancer-binding protein beta (Homo sapiens) (P17676 whole entry, looked up): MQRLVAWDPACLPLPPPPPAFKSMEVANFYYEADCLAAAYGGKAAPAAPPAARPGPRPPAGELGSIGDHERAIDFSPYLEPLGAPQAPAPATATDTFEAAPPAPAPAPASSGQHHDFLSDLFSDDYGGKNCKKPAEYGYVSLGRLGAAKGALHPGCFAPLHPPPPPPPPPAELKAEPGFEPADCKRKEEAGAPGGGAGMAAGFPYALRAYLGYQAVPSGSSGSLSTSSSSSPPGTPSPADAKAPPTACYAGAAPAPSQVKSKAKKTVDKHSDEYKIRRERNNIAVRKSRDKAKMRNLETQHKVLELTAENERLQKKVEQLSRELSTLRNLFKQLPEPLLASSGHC
How it was run: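 HepG2, transient MRTU transfection, 24 h treatment. RT-PCR plus CE fluorescence; DMSO negative control, bidirectional fit.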

[3] = ATG_CMV_CIS: Attagene CIS-FACTORIAL HepG2 Assay for human CMV (Internal Marker) (AID 2282928); details: HepG2 CMV promoter reporter, transcription factor profiling; actives raise or lower the signal;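 further: endpoint acts as a background internal control marker rather than a target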
How it was run: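 24 h chemical treatment, HepG2 with transient multi-reporter transfection; RNA → oligo(dT) RT → PCR → 6-FAM extension → HpaI digest → CE fluorescence. Bidirectional fit, DMSO negative control.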

[4] = ATG_DR4_LXR_CIS: Attagene CIS-FACTORIAL HepG2 Assay for human Liver X Receptor (LXR), DR4 submotif (AID 2282929); details: HepG2 Attagene DR4 cis-reporter, mRNA transcription; actives raise or lower the signal
How it was run: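 HepG2 cells were transiently transfected with multiple cis-regulated reporter units and dosed for 24 hours. The DR4 reporter mRNA was quantified by RT-PCR, 6-FAM labelling and capillary electrophoresis. Bidirectional fits used DMSO as baseline.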

[5] = target: Aryl hydrocarbon receptor (Homo sapiens) (UniProt P35869); assay: ATG_Ahr_CIS: Attagene CIS-FACTORIAL HepG2 Assay for human Aryl Hydrocarbon Receptor (Ahr) (AID 2282930); details: HepG2 AhR cis-factorial reporter transcription; actives raise or lower the signal
Sequence of Aryl hydrocarbon receptor (Homo sapiens) (P35869 whole entry, looked up): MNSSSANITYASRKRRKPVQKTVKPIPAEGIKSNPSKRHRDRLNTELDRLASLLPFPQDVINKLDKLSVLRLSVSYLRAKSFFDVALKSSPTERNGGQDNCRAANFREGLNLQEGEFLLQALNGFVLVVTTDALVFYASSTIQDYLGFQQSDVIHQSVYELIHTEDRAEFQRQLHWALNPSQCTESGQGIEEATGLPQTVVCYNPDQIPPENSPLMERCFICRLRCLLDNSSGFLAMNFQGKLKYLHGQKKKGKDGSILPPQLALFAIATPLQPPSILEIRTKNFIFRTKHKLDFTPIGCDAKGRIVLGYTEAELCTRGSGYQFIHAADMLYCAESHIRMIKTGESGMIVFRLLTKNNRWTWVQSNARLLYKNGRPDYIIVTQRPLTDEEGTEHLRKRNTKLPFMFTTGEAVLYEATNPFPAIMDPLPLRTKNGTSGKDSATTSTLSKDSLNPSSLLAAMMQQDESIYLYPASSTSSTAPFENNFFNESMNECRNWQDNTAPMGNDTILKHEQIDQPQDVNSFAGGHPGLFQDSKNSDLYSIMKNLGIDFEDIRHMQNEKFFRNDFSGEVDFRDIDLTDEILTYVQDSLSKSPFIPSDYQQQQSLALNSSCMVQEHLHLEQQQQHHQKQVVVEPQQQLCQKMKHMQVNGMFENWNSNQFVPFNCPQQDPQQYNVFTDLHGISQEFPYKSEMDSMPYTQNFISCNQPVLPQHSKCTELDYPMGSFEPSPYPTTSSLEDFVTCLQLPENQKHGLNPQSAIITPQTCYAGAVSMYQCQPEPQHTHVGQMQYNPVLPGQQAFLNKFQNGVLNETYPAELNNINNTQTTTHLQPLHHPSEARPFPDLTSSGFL
How it was run: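 Endogenous factor activity is tracked through cis-promoter reporter units transfected into HepG2 cells. Transcript levels at 24 h are read by fluorescent RT-PCR and capillary electrophoresis, with activity in either direction scored relative to DMSO.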

[6] = ATG_AP_1_CIS: Attagene CIS-FACTORIAL HepG2 Assay for human Activator Protein 1 (AP-1) (AID 2282931); details: HepG2 Attagene cis-factorial AP-1 reporter mRNA; actives raise or lower the signal
How it was run: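 HepG2 cells transiently transfected with cis-element-driven reporter transcription units, dosed for 24 hours. Reporter mRNA measured by RT-PCR, 6-FAM labelling, HpaI digestion and capillary electrophoresis. Bidirectional fitting against DMSO baseline.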

[7] = ATG_AP_2_CIS: Attagene CIS-FACTORIAL HepG2 Assay for human Activator Protein 2 (AP-2) (AID 2282932); details: HepG2 AP-2 cis-reporter, Attagene transcription factor profiling; actives raise or lower the signal
How it was run: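 Read-out: fluorescent reporter mRNA via RT-PCR and capillary electrophoresis, 24 h post-dose in transiently transfected HepG2. Endogenous factors drive cis-promoter reporters; gain or loss of signal fitted bidirectionally against DMSO.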

[8] = ATG_BRE_CIS: Attagene CIS-FACTORIAL HepG2 Assay for human Bone Morphogenetic Protein (BMP) Response Element (BRE) (AID 2282933); details: HepG2 BMP response element reporter, Attagene transcription factor profiling; actives raise or lower the signal
How it was run: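 HepG2 cells transiently transfected with multiplexed cis-element reporter units were dosed with chemical for 24 h. Reporter mRNA was measured by RT-PCR with fluorescent labelling, HpaI digestion and capillary electrophoresis; bidirectional fitting relative to DMSO.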

[9] = target: Retinoic acid receptor alpha (Homo sapiens) (UniProt P10276); assay: ATG_DR5_RAR_CIS: Attagene CIS-FACTORIAL HepG2 Assay for human Retinoic Acid Receptor Alpha (RARE), DR5 submotif (AID 2282934); details: HepG2 Attagene cis-factorial RARE DR5 reporter, mRNA; actives raise or lower the signal;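 on AC50: reporter responds to endogenous RAR alpha beta and gamma in HepG2 not RARA alone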
Sequence of Retinoic acid receptor alpha (Homo sapiens) (P10276 whole entry, looked up): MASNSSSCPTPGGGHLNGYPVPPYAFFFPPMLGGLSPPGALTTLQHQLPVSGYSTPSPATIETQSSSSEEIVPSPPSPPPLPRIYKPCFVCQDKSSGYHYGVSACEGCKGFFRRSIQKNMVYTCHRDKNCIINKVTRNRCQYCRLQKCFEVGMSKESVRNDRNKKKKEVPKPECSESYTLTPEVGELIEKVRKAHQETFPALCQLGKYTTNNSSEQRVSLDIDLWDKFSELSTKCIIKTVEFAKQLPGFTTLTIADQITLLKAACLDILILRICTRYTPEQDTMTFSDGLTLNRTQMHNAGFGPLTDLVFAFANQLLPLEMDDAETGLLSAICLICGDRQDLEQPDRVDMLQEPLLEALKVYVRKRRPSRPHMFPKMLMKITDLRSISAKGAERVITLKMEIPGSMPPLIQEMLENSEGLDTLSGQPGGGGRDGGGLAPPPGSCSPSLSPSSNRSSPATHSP
How it was run: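 After 24 h of chemical exposure, transiently transfected HepG2 cells were lysed for total RNA; the DR5-regulated reporter transcript was quantified via RT-PCR and capillary electrophoresis, with activity fitted bidirectionally against DMSO.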

[10] = ATG_E_Box_CIS: Attagene CIS-FACTORIAL HepG2 Assay for human Enhancer Box (E-box) (AID 2282936); details: HepG2 E-box cis-reporter transcription, actives raise or lower the signal
How it was run: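 Transiently transfected HepG2, endogenous TF-driven reporters, 24 h dosing. Readout: RT-PCR plus capillary electrophoresis of fluorescent reporter fragments. Gain or loss of signal fitted bidirectionally against DMSO baseline.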

[11] = ATG_M_61_CIS: Attagene CIS-FACTORIAL HepG2 Assay for M61 Transcription Factor (Internal Marker) (AID 2282937); details: HepG2 Attagene CIS-FACTORIAL M61 internal marker reporter; actives raise or lower the signal
How it was run: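 HepG2 cells transiently transfected with multiplexed cis-promoter reporter units reporting endogenous transcription factor activity, measured 24 h after dosing. Reporter mRNA quantified by RT-PCR and capillary electrophoresis; bidirectional fit against DMSO baseline.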

[12] = ATG_EGR_CIS: Attagene CIS-FACTORIAL HepG2 Assay for human Early Growth Response 1 (EGR1) (AID 2282938); details: HepG2 Attagene CIS-FACTORIAL EGR reporter mRNA; actives raise or lower the signal
How it was run: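 HepG2 cells transiently transfected with cis-element-driven multiplexed reporter units, dosed for 24 h. EGR1-element reporter mRNA quantified by RT-PCR, 6-FAM labelling, HpaI digestion and capillary electrophoresis; bidirectional fit versus DMSO.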

[13] = ATG_M_19_CIS: Attagene CIS-FACTORIAL HepG2 Assay for M19 Transcription Factor (Internal Marker) (AID 2282939); details: HepG2 Attagene CIS-FACTORIAL M19 internal marker reporter; actives raise or lower the signal
How it was run: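 HepG2 cells transiently transfected with cis-regulated multiple reporter transcription units were dosed for 24 h; reporter mRNA was quantified by RT-PCR, 6-FAM primer-extension labelling, HpaI digestion and capillary electrophoresis, with bidirectional fitting against DMSO baseline.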

[14] = ATG_Ets_CIS: Attagene CIS-FACTORIAL HepG2 Assay for human Erythroblast Transformation Specific (ETS) (AID 2282941); details: HepG2 ETS cis-reporter transcription, actives raise or lower the signal
How it was run: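 Cis-regulated reporter mRNA induction in HepG2 (transient transfection), 24 h exposure, RT-PCR plus capillary electrophoresis detection; DMSO serves as negative control and baseline.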

[15] = target: Hepatocyte nuclear factor 3-beta (Homo sapiens) (UniProt Q9Y261); assay: ATG_FoxA2_CIS: Attagene CIS-FACTORIAL HepG2 Assay for human Forkhead box A2 (FOXA2) (AID 2282942); details: HepG2 cis-reporter transcription factor activity, 24 h; actives raise or lower the signal
Sequence of Hepatocyte nuclear factor 3-beta (Homo sapiens) (Q9Y261 whole entry, looked up): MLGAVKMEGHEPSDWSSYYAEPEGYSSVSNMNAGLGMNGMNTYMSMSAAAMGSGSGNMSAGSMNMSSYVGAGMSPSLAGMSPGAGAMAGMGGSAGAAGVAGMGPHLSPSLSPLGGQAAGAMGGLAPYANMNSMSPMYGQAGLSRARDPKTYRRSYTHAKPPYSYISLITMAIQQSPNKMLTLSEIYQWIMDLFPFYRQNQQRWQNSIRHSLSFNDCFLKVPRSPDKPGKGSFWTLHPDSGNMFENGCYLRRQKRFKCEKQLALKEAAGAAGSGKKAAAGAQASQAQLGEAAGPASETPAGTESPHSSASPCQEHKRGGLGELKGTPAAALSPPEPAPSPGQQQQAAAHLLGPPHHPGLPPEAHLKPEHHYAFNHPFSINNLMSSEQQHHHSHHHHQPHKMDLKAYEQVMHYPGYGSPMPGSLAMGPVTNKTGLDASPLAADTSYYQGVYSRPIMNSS
How it was run: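 HepG2 transiently transfected with a multiplexed cis-promoter reporter library read endogenous FOXA2 activity. After 24 h compound exposure, reporter mRNA was quantified by RT-PCR, HpaI digestion and capillary electrophoresis. Bidirectional fit against DMSO.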

[16] = ATG_FoxO_CIS: Attagene CIS-FACTORIAL HepG2 Assay for human Forkhead box O (FoxO) (AID 2282943); details: HepG2 Attagene cis-reporter, FoxO element, mRNA; actives raise or lower the signal
How it was run: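 Transfected HepG2 reporter cells exposed to test chemical for 24 h; reporter RNA measured by reverse transcription, PCR and fluorescent capillary electrophoresis; curves fitted for increases and decreases against DMSO.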

[17] = ATG_GATA_CIS: Attagene CIS-FACTORIAL HepG2 Assay for human GATA Binding Protein (AID 2282944); details: HepG2 GATA cis-element reporter, Attagene multiplex mRNA; actives raise or lower the signal
How it was run: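 HepG2 cells transiently transfected with multiplexed cis-element reporter units reflecting endogenous transcription factor activity; reporter mRNA measured after 24 h dosing by RT-PCR, 6-FAM labeling, HpaI digestion and capillary electrophoresis. Bidirectional fitting versus DMSO baseline.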

[18] = ATG_GLI_CIS: Attagene CIS-FACTORIAL HepG2 Assay for human Zinc Finger Protein GLI1 (AID 2282945); details: HepG2, Attagene cis-factorial reporter mRNA, GLI element; actives raise or lower the signal
How it was run: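 Transiently transfected HepG2 cells report endogenous transcription factor activity via cis-element-driven reporter units. After 24 h compound exposure, reporter mRNA was measured by RT-PCR with capillary electrophoresis; bidirectional fitting against DMSO baseline.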

[19] = target: Transcription factor E2F1 (Homo sapiens) (UniProt Q01094); assay: ATG_E2F_CIS: Attagene CIS-FACTORIAL HepG2 Assay for human E2F Transcription Factor 1 (AID 2282935); details: HepG2 Attagene cis-reporter, E2F reporter RNA transcripts; actives raise or lower the signal
Sequence of Transcription factor E2F1 (Homo sapiens) (Q01094 whole entry, looked up): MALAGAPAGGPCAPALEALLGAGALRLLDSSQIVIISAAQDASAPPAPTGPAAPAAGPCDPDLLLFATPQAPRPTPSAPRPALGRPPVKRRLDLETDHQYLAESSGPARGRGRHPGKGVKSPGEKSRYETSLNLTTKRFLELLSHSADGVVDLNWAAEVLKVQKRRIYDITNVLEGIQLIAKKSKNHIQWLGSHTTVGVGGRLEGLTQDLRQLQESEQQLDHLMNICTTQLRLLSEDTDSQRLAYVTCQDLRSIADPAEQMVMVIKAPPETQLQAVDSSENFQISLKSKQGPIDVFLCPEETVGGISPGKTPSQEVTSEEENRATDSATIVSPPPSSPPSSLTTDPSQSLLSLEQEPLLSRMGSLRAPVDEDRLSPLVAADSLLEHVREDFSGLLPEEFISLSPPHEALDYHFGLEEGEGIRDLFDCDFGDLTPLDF
How it was run: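 Transient MRTU transfection of HepG2; 24 h compound exposure; RNA → oligo(dT) RT → PCR → FAM label → HpaI cut → CE fluorescence. Gain/loss of signal fit against DMSO.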

[20] = ATG_ERE_CIS: Attagene CIS-FACTORIAL HepG2 Assay for Estrogen Response Element (ERE) (AID 2282940); details: HepG2 ERE cis-reporter, Attagene RNA transcript; actives raise or lower the signal
How it was run: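 HepG2 cells transiently transfected with cis-promoter-driven multiplexed reporter transcription units report endogenous TF activity. After 24 h compound exposure, reporter mRNA is quantified by RT-PCR with capillary electrophoresis fluorescence; bidirectional fitting versus DMSO baseline.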

Measured: AC50

O=c1[nH]c(=O)c2cn[nH]c2[nH]1
not listed: [19] | [20]
inactive: all other assays above

CCCCCCCCCCCCCCCC(=O)OC/C=C(C)/C=C/C=C(C)/C=C/C1=C(C)CCCC1(C)C
not listed: [11] | [20]
inactive: all other assays above

Cc1ncc([N+](=O)[O-])n1CCO
not listed: [17] | [19]
inactive: all other assays above

Nc1ccc(NCCO)c([N+](=O)[O-])c1
active: [5] 7.19 µM
not listed: [9] | [20]
inactive: all other assays above

CCCCCc1ccco1
active: [4] 101 µM | [6] 90.9 µM | [12] 108 µM
not listed: [9] | [20]
inactive: all other assays above

CN(C)CCOC(C)(c1ccccc1)c1ccccn1 (stereo not drawn)
not listed: [14] | [19] | [20]
inactive: all other assays above

O=C(O)c1cc(C(=O)O)cc([N+](=O)[O-])c1
not listed: [9] | [20]
inactive: all other assays above

Cc1c(C2(c3cc(Br)c(O)c(Br)c3C)OS(=O)(=O)c3ccccc32)cc(Br)c(O)c1Br
active: [5] 32.5 µM
not listed: [17] | [19] | [20]
inactive: all other assays above

CCCCCC(=O)CC
not listed: [9] | [14] | [20]
inactive: all other assays above

C=C(C)[C@@H]1CC=C(C)C(=O)C1
not listed: [9] | [14] | [17] | [20]
inactive: all other assays above

CCc1cc(Cc2cc(CC)cc(C(C)(C)C)c2O)c(O)c(C(C)(C)C)c1
active: [1] 19.1 µM | [4] 14.8 µM | [6] 9.51 µM | [8] 4.81 µM | [9] 2.28 µM | [12] 18.5 µM | [18] 17.1 µM
not listed: [19] | [20]
inactive: all other assays above

CCOC(=O)CC(C)O (stereo not drawn)
not listed: [11] | [17] | [19] | [20]
inactive: all other assays above

CCOc1ccc(N=Nc2ccc(C=Cc3ccc(N=Nc4ccc(OCC)cc4)cc3S(=O)(=O)O)c(S(=O)(=O)O)c2)cc1
active: [5] 12.2 µM | [8] 7.28 µM
not listed: [9] | [20]
inactive: all other assays above

C=CCCC(=O)/C=C/C1C(C)=CCCC1(C)C (stereo not drawn)
active: [3] 140 µM | [4] 175 µM | [5] 53.2 µM | [6] 121 µM | [10] 160 µM
not listed: [19] | [20]
inactive: all other assays above

CCCC1O[C@@H]2C[C@H]3[C@@H]4CCC5=CC(=O)C=C[C@]5(C)[C@H]4[C@@H](O)C[C@]3(C)[C@]2(C(=O)CO)O1 (stereo partly drawn)
active: [2] 56.5 µM | [4] 100 µM | [6] 165 µM | [10] 100 µM
not listed: [9] | [20]
inactive: all other assays above
